Consider 29 compounds from PubChem BioAssay (Tox21).

Several values for one entry are separate records, joined by “and”; a condition that tells them apart may be missing. Identical values can stand only once. Records with an inconclusive call do not appear. More than one record can exist for a structure, and the calls need not agree. Activity calls are given as the source filed them. Unless noted, calls follow the shape of the dose curve; as a rule, active = well fitted curve in the direction sought with a large enough effect in the repeat runs; inconclusive = weak or mixed curves; inactive = no such curve, though single readings can be large; an effect the other way counts as inactive or inconclusive.

A short description of test [1]: qHTS assay to identify small molecule antagonists of the androgen receptor (AR) signaling pathway using the MDA cell line in the presence of 0.5 nM R1881 - cell viability counter screen (AID 1259242). Also: nearly all actives have a fitted effect of over 45% in size. Also: potency is read from the fitted curve at half-maximal effect. The method in brief: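 Steps: plate MDA-kb2 cells, rest 5 hr at 37C without CO2; pin in compounds in DMSO; add R1881 to 0.5 nM final; incubate 16 hr; add CellTiter-Fluor, 30 min; read fluorescence.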

The nature of test [2]: qHTS assay to identify small molecule HDAC inhibitors (AID 1259364). Also: potency is read from the fitted curve at half-maximal effect.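 Also: wild-type HCT-116 cells with endogenous class I/II HDAC activity; nearly all actives have a fitted effect of over 45% in size.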 As to activity change, negative = inhibition: top concentration of the series differs between compounds. The method in brief: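 Cells (HCT-116, wild type) are seeded at 1,500 per well, incubated overnight, treated with compound in DMSO for 2 hr, then developed with HDAC-Glo I/II reagent for 30 min at room temperature.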
Test [3] can be described thus: qHTS assay to identify small molecule agonists of the sonic hedgehog signaling (Shh) pathway - cell viability counter screen (AID 1259366). Also: nearly all actives have a fitted effect of over 50% in size. Also: potency is read from the fitted curve at half-maximal effect. Put shortly: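 NIH/3T3-derived 3T3 Gli1-Luc cells (stable Gli1-responsive firefly luciferase reporter) were seeded, rested 4 hr at 37 C/5% CO2, then exposed to compounds in DMSO for 24 hr; viability was read by CellTiter-Fluor fluorescence in the same wells.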

Test [4] is described as follows: qHTS assay to identify small molecule antagonists of the sonic hedgehog signaling (Shh) pathway - cell viability counter screen (AID 1259367). Also: nearly all actives have a fitted effect of over 55% in size. Also: potency is read from the fitted curve at half-maximal effect. The method in brief:
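Conditioned medium drove Shh signaling in 3T3 Gli1-Luc cells exposed to compounds at 37C and 5% CO2. Viability was determined from CellTiter-Fluor fluorescence, with reagent incubated 1 hr after 23 hr of treatment.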

Test [5] can be described thus: qHTS assay to identify small molecule agonists of the sonic hedgehog signaling (Shh) pathway (AID 1259368; calls by dose curve; also: nearly all actives have a fitted effect of over 15% in size; also: potency is read from the fitted curve at half-maximal effect; as to activity change: series mostly up to about 92 µM). The method in brief:
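Cells of a mouse NIH/3T3 clone stably expressing luciferase under the Gli1 transcriptional response element are exposed to test chemicals for 24 hr at 37 C. Pathway activation is detected as a rise in luminescence.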

Test [6] is described as follows: qHTS assay to identify small molecule antagonists of the estrogen receptor alpha (ER-alpha) signaling pathway using the BG1 cell line in the presence of 0.1 nM 17-beta-estradiol - cell viability counter screen (AID 1259241). Also: nearly all actives have a fitted effect of over 40% in size. Also: potency is read from the fitted curve at half-maximal effect. The method in brief:
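VM7Luc4E2 cells (endogenous ER-alpha, 4×ERE-luciferase), hormone-starved 5 days in charcoal-stripped FBS, were treated with compounds plus 0.1 nM 17beta-estradiol for 22 hr at 37C; viability read in same wells as CellTiter-Fluor live-cell protease fluorescence.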

Test [7] is described as follows: qHTS assay to identify small molecule HDAC inhibitors - cell viability counter screen (AID 1259365). Also: series mostly up to about 92 µM; nearly all actives have a fitted effect of over 50% in size. Put shortly:
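Wild-type HCT-116 cells were seeded at 1,500 per well, incubated overnight at 37 C, then exposed to compounds in DMSO for 2hr. Viability was read by CellTiter-Glo luminescence after 30min at room temperature.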

A short description of test [8]: qHTS assay to identify small molecule phospholipidosis (PLD) inducers (AID 1259344; active = well fitted curve in the direction sought with a large enough effect; an effect the other way counts as inactive or inconclusive; also: potency is read from the fitted curve at half-maximal effect). The method in brief:
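After 4 h attachment on collagen I, HepG2 cells were dosed with compound alongside LipidTOX Red, kept 24 h at 37 C, fixed, and imaged for lamellar phospholipid pits.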

Test [9] concerns the target Androgen receptor (Homo sapiens) (UniProt P10275). As to the kind of experiment: qHTS assay to identify small molecule antagonists of the androgen receptor (AR) signaling pathway using the MDA cell line in the presence of 0.5 nM R1881 (AID 1259243). Also: nearly all actives have a fitted effect of over 50% in size. Also: potency is read from the fitted curve at half-maximal effect. The method in brief: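 Stably transfected MDA-kb2 cells express luciferase from an MMTV promoter bearing both AR and GR response elements. Compounds plus 0.5 nM R1881 (final) were incubated 16 hr at 37C without CO2, then luminescence measured.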

The target in test [10] is Estrogen receptor (Homo sapiens) (UniProt P03372). As to the kind of experiment: qHTS assay to identify small molecule antagonists of the estrogen receptor alpha (ER-alpha) signaling pathway using the BG1 cell line in the presence of 0.1 nM 17-beta-estradiol (AID 1259244). Also: nearly all actives have a fitted effect of over 50% in size. Also: potency is read from the fitted curve at half-maximal effect. The method in brief:
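Antagonist mode: compounds in DMSO are pinned onto VM7Luc4E2 reporter cells, 0.1 nM final 17beta-estradiol is added, and after 22 h at 37C luciferase luminescence is measured with ONE-Glo.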
% is scaled to controls: 0 for no effect and ±100 for the full control effect.

Chain of Estrogen receptor (Homo sapiens) (P03372 whole entry, looked up): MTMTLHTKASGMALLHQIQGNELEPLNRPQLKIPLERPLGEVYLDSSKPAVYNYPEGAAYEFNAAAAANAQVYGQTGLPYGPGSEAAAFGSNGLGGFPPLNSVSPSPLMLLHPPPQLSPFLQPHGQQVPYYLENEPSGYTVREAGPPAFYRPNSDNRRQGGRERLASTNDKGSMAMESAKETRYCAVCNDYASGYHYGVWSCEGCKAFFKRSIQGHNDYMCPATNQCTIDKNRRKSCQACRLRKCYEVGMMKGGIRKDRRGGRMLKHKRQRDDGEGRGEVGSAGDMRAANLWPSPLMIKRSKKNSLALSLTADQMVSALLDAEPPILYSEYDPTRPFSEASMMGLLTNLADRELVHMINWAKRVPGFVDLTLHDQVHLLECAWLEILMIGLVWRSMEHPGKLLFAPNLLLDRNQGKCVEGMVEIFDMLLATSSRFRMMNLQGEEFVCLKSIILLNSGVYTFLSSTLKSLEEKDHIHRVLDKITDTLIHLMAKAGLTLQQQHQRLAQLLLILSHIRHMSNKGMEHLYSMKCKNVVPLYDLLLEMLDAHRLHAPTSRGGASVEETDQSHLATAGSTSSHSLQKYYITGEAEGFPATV
Chain of Androgen receptor (Homo sapiens) (P10275 whole entry, looked up): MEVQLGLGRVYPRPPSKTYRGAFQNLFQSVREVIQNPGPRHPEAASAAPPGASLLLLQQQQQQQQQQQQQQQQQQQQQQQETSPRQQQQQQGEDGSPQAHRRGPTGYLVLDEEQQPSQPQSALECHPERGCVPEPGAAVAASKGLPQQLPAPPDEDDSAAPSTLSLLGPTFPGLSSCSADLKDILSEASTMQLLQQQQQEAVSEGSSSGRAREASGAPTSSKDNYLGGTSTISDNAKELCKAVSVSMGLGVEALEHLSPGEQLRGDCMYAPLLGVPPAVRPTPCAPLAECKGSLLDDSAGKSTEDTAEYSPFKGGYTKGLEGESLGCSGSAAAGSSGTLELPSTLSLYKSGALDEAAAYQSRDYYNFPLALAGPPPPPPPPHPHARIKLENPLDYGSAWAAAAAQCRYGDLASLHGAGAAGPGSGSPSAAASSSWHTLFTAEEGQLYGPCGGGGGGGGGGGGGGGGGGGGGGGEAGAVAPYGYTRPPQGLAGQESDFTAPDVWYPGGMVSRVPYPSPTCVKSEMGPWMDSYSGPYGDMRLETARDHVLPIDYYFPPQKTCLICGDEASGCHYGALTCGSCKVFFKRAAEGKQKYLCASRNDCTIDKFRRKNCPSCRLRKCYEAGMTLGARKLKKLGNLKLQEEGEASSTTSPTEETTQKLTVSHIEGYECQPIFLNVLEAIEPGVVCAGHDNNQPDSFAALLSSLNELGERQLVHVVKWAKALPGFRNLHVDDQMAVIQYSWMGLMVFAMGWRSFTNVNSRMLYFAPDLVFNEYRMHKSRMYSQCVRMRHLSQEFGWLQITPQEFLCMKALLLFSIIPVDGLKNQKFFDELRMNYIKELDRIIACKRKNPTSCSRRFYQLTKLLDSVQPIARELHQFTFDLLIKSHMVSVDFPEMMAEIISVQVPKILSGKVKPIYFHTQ

With `Cc1ccc(O)c(O)c1`, the Potency entry in test [1], in [2] and in [5] was “inactive” in each case. The Potency in test [3] and in test [4] was 21.1 µM (active) in each case.

In the case of `CCC(CC)C(C)CCOC(C)=O` (stereo unspecified), the Potency result in [6], in test [7], in test [3], in test [4] and in test [5] was “inactive” each time.

Turning to `Nc1nc(N)nc(-c2cc(Cl)ccc2Cl)n1`, the Potency entry in [6], in test [8], in [7], in test [3], in test [4] and in test [5] was “inactive” in each case.

In the case of `Oc1ccccc1O`, the Potency entry in [1], in [2], in [7] and in [5] was “inactive” in each case. For the same compound, the Potency in test [3] is 9.81 µM (active) and 15.4 µM (active); in test [4], 6.19 µM (active) and 15.4 µM (active).

With `CNC(=O)c1ccccc1Sc1ccc2c(/C=C/c3ccccn3)n[nH]c2c1`, the Potency result in test [6] and in test [5] was “inactive” throughout.

For the compound `O=C1CCc2ccc(OCCCCN3CCN(c4cccc(Cl)c4Cl)CC3)cc2N1`, the Potency in test [1] is 29.8 µM (active). For the same compound, the Potency result in test [8], in test [2], in test [7], in test [4] and in test [5] was “inactive” in each case.

In the case of `Cc1cc(-c2ccc(N=Nc3cc(S(=O)(=O)O)c4ccccc4c3N)c(C)c2)ccc1N=Nc1cc(S(=O)(=O)O)c2ccccc2c1N`, the Potency entry in test [6], in [7], in [4] and in test [5] was “inactive” throughout.

With `CCC(COC(=O)CCS)(COC(=O)CCS)COC(=O)CCS`, the Potency entry in test [1], in [2], in test [7], in test [3], in test [4] and in [5] was “inactive” each time.

Regarding `Cc1ccc(N/N=c2\c(=O)cc/c(=N\Nc3ccc(S(=O)(=O)O)cc3)c2=O)c(C)c1`, the Potency in [6] is 27.3 µM (active); in test [2], 19.3 µM (active); in test [3], 30.6 µM (active); in [4], 27.3 µM (active). Moreover, the Potency entry in test [7] and in test [5] was “inactive” throughout.

Consider `O=S(=O)(O)c1ccc(N=Nc2c(O)ccc3ccccc23)cc1`, for which the Potency in test [6] was 54.5 µM (active); in test [2], 0.686 µM (active); in [3], 27.3 µM (active); in test [4], 27.3 µM (active). Moreover, the Potency result in test [5] is “inactive”.

For the compound `O=[N+]([O-])c1ccc(O)cc1C(F)(F)F`, the Potency in test [6] was 48.6 µM (active). For the same compound, the Potency result in [2], in [7], in [4] and in [5] was “inactive” in each case.

Turning to `Cc1cc(C)c(/C=C2\C(=O)Nc3ccccc32)[nH]1`, the Potency result in [1], in [10], in test [8], in [7], in test [3] and in [4] was “inactive” throughout. In test [5], the Potency result is “inactive”. In test [9], the Potency is 13.3 µM (active).

For `O=S(=O)(O)c1ccc(Nc2nc(Nc3ccc(/C=C/c4ccc(Nc5nc(Nc6ccc(S(=O)(=O)O)cc6)nc(N(CCO)CCO)n5)cc4S(=O)(=O)O)c(S(=O)(=O)O)c3)nc(N(CCO)CCO)n2)cc1`, the Potency entry in [1], in test [9], in test [10], in test [2], in [7] and in test [3] was “inactive” in each case. The Potency entry in test [4] and in test [5] was “inactive” throughout.

`CCCCCCCCCCCCCC[N+](C)(C)C`: the Potency is 23.5 µM (active) in [1]; 2.96 µM (active) and 3.85 µM (active) and 26.6 µM (active) in test [10]; 21 µM (active) and 27.3 µM (active) and inactive in [3]. The Potency entry in test [8], in test [2], in test [7], in test [4] and in test [5] was “inactive” throughout.

On to `CN1CCC[C@@H]1CCO[C@](C)(c1ccccc1)c1ccc(Cl)cc1`, for which the results for the Potency in [1] and in [3] were 26.6 µM (active) and 23.7 µM (active), respectively. The Potency entry in [7] and in test [5] was “inactive” throughout.

Take `COC1=C(OC)C(=O)C(CCCCCCCCCCO)=C(C)C1=O`: the Potency entry in test [1], in [8], in test [7], in test [3], in [4] and in test [5] was “inactive” in each case. Also, the Potency in test [9] is 29.8 µM (active).

For `O=C(O)O`, the viability change, negative = cytotoxic in [1] was 0.635% [at 8.39 µM] (inactive); in test [3] it was 1.19% [at 8.39 µM] (inactive); in test [4], -2.57% [at 8.39 µM] (inactive). Also, the activity change, negative = inhibition was -65% [at 8.39 µM] (inactive) in test [10] and 2.76% [at 8.39 µM] (inactive) in [2]. In addition, the activity change, negative = cytotoxicity in test [7] was -4.12% [at 8.39 µM] (inactive). In addition, the activity change in [5] is 0.72% [at 8.39 µM, stronger effect = higher value] (inactive).

With `CCN(CC)C(=O)c1cc(S(=O)(=O)Cc2ccccc2)c(N2CCC(c3ccccc3)CC2)cc1N(CC)CCN(C)C`, the Potency entry in test [6], in [8], in [7] and in test [5] was “inactive” each time. Besides, the values for the Potency in [3] and in test [4] were 13.5 µM (active) and 9.58 µM (active), respectively.

Turning to `C=C(C)C(=O)OCCCCCCCCCC`, the Potency entry in test [1], in [2], in test [7] and in test [5] was “inactive” in each case. The Potency in [4] was 54.9 µM (active).

For `C=CC(=O)Nc1cc2c(Nc3ccc(F)c(Cl)c3)ncnc2cc1OCCCN1CCOCC1`, the Potency was 0.376 µM (active) in test [1]; 7.5 µM (active) in test [9]; 0.891 µM (active) in test [8]; 3.76 µM (active) in test [3]; 7.5 µM (active) in test [4]. The Potency entry in test [10], in test [2], in test [7] and in [5] was “inactive” in each case.

Turning to `CCCCCCCCCCCCOC(=O)c1ccc(O)cc1`, the Potency entry in [1], in test [2], in test [7], in [3], in test [4] and in test [5] was “inactive” throughout.

Regarding `CC(=O)[C@H]1CC[C@H]2[C@@H]3CCC4=CC(=O)CC[C@]4(C)[C@H]3CC[C@]12C`, the Potency entry in [6], in test [2], in test [7], in [4] and in [5] was “inactive” each time.

With `O=C(O)c1cc(N=Nc2ccc([N+](=O)[O-])cc2)ccc1O`, the Potency entry in test [10], in test [7] and in test [5] was “inactive” each time. The Potency in [2] was 0.848 µM (active); in test [3], 26.8 µM (active); in test [4], 30.1 µM (active).

For `CC1(C)CCC[C@]2(C)[C@H]3CC(=O)O[C@]3(C)CC[C@@H]12`, the Potency result in test [1], in [10], in test [2], in [7], in test [3] and in test [4] was “inactive” each time. Further, the Potency result in [5] was “inactive”.

With `OC12N=C(c3ccccc3)SC1Cc1cc(Cl)ccc12` (stereo unspecified), the Potency result in test [6], in [7], in test [3] and in [4] was “inactive” in each case. The Potency was 27.3 µM (active) in [2] and 2.73 µM (active) in [5].

Consider `CC(N=C(NC#N)Nc1ccncc1)C(C)(C)C` (stereo unspecified), for which the Potency entry in test [6], in test [8], in [7], in test [3], in test [4] and in test [5] was “inactive” throughout.

In the case of `Nc1ccc(NCCO)c([N+](=O)[O-])c1`, the Potency entry in test [2], in test [7] and in test [5] was “inactive” throughout.

As for `CN1CCN(Cc2cc(-c3ccc4[nH]c(=O)oc4c3)co2)[C@@H](c2ccc(F)cc2)C1`, the Potency result in test [1], in test [2], in test [7] and in test [5] was “inactive” in each case.

As for `O=S(=O)(O)c1ccccc1/C=C/c1ccc(-c2ccc(/C=C/c3ccccc3S(=O)(=O)O)cc2)cc1`, the Potency result in [1], in test [10], in test [2], in [7] and in test [5] was “inactive” in each case.
